Results reported in PubChem BioAssay (EPA / NIEHS).
Calls of active or inactive are those of the source. Rule for the calls: active = hit-call score of the fitted dose curve at least 0.9, where 1 is the maximum; inactive = score below 0.9.

Assay: ATG_ISRE_CIS: Attagene CIS-FACTORIAL HepG2 Assay for human Interferon Regulatory Factor 1 (IRF1) binding to an Interferon-Stimulated Response Element (ISRE) (AID 2282948)
Settings: HepG2 ISRE cis-reporter (Attagene), mRNA transcription readout; actives raise or lower the signal
Procedure, shortened: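 Endogenous transcription factor activity read as reporter transcript abundance via RT-PCR and capillary electrophoresis. HepG2 cells transiently transfected, 24 h chemical exposure. Gain or loss fitted against DMSO baseline.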

Q: With `CCCCCCCCCCCCOCCO` as the molecule, how does the AC50 read?
A: 20.4 µM (active)

Q: Which outcome does the source give for `CC(C)=CCC/C(C)=C/COC=O` here?
A: inactive

Q: Which outcome does the source give for `CCC(=O)OCCC(C)CCC=C(C)C` (centres undefined) here?
A: inactive

Q: For `CCCCCCCCCCN`, which outcome is on record?
A: inactive

Q: With `O=C1C(c2[nH]c3ccc(S(=O)(=O)O)cc3c2O)=Nc2ccc(S(=O)(=O)O)cc21` as the molecule, how does the outcome read?
A: inactive

Q: For `CCCCOCCOCCOCCOCCO`, which outcome is on record?
A: inactive

Q: For `NCCCCCCN`, which outcome is on record?
A: inactive

Q: Which outcome does the source give for `CC(C)(COC(=O)c1ccccc1)COC(=O)c1ccccc1` here?
A: inactive

Q: For `O=C(COc1ccc(Cl)cc1)N1CCN(Cc2ccc3c(c2)OCO3)CC1`, which AC50 is on record?
A: 58 µM (active)

Q: For `O=CCCc1ccccc1`, which outcome is on record?
A: inactive

Q: Which outcome does the source give for `CCCCCCCCC=O` here?
A: inactive

Q: For `OCCCCCO`, which outcome is on record?
A: inactive

Q: For `C=C(C)C(=O)Nc1ccc(Cl)c(Cl)c1`, which outcome is on record?
A: inactive

Q: With `C=C(C)[C@@H]1CC[C@@H](C)C[C@@H]1O` as the molecule, how does the outcome read?
A: inactive

Q: With `OC[C@H]1O[C@H](O[C@]2(CCl)O[C@H](CCl)[C@@H](O)[C@@H]2O)[C@H](O)[C@@H](O)[C@H]1Cl` as the molecule, how does the outcome read?
A: inactive

Q: With `O=c1[nH]c(=O)n([C@H]2CCCO2)cc1F` as the molecule, how does the outcome read?
A: inactive

Q: Which outcome does the source give for `Cc1ccc(C=O)s1` here?
A: inactive

Q: Which outcome does the source give for `C=O` here?
A: inactive

Q: For `O=C(O)c1cccc(C(F)(F)F)c1`, which outcome is on record?
A: inactive

Q: For `Fc1c(F)c(F)c(Br)c(F)c1F`, which outcome is on record?
A: inactive

Q: Which outcome does the source give for `C=C(C)C1CCC(C)CC1O` (centres undefined) here?
A: inactive

Q: For `O=S(=O)(O)NC1CCCCC1`, which outcome is on record?
A: inactive

Q: For `CCCCCCCCCCC(CO)CCCCCCCC` (centres undefined), which outcome is on record?
A: inactive

Q: With `CO[Si](CCCn1c(=O)n(CCC[Si](OC)(OC)OC)c(=O)n(CCC[Si](OC)(OC)OC)c1=O)(OC)OC` as the molecule, how does the outcome read?
A: inactive

Q: Which outcome does the source give for `C=CCOc1nc(OCC=C)nc(OCC=C)n1` here?
A: inactive

Q: With `C=C(C)C(=O)O[C@H]1C[C@@H]2CC[C@@]1(C)C2(C)C` as the molecule, how does the outcome read?
A: inactive

Q: For `Cc1ccc(S)cc1`, which AC50 is on record?
A: 35.3 µM (active)

Q: For `CCCCCCOC(=O)CCCCC`, which outcome is on record?
A: inactive

Q: With `Nc1ccc(S(N)(=O)=O)cc1` as the molecule, how does the outcome read?
A: inactive

Q: For `CC(C)=CCO`, which outcome is on record?
A: inactive

Q: With `CCOc1ccccc1OCC` as the molecule, how does the outcome read?
A: inactive

Q: With `CC(=O)C(=O)O` as the molecule, how does the outcome read?
A: inactive

Q: Which outcome does the source give for `CC1(C)C(=O)N(Br)C(=O)N1Cl` here?
A: inactive

Q: Which outcome does the source give for `CCC(C)CCCC(C)(C)O` (centres undefined) here?
A: inactive

Q: Which outcome does the source give for `Clc1sc(Cl)c(Cl)c1Cl` here?
A: inactive

Q: Which outcome does the source give for `CC1(CO)CN(c2ccccc2)NC1=O` (centres undefined) here?
A: inactive

Q: For `CCOC(=O)c1ccccc1OC`, which outcome is on record?
A: inactive

Q: For `CCCOCC(C)O` (centres undefined), which outcome is on record?
A: inactive

Assay: ATG_M_32_CIS: Attagene CIS-FACTORIAL HepG2 Assay for M32 Transcription Factor (Internal Marker) (AID 2282949);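 note: background control marker of the multiplexed CIS panel rather than a real target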
Settings: HepG2 Attagene cis-factorial M32 reporter, mRNA; actives raise or lower the signal
Procedure, shortened: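 Transient MRTU transfection of HepG2; 24 h compound treatment; TriZol RNA, oligo(dT) RT, reporter PCR, 6-FAM primer extension, HpaI cut, CE. Gain/loss of signal vs DMSO.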

Q: With `CCCCCCCCCCCCOCCO` as the molecule, how does the outcome read?
A: inactive

Q: For `CC(C)=CCC/C(C)=C/COC=O`, which outcome is on record?
A: inactive

Q: Which outcome does the source give for `CCC(=O)OCCC(C)CCC=C(C)C` (centres undefined) here?
A: inactive

Q: Which outcome does the source give for `CCCCCCCCCCN` here?
A: inactive

Q: For `O=C1C(c2[nH]c3ccc(S(=O)(=O)O)cc3c2O)=Nc2ccc(S(=O)(=O)O)cc21`, which outcome is on record?
A: inactive

Q: For `CCCCOCCOCCOCCOCCO`, which outcome is on record?
A: inactive

Q: With `NCCCCCCN` as the molecule, how does the outcome read?
A: inactive

Q: Which outcome does the source give for `CC(C)(COC(=O)c1ccccc1)COC(=O)c1ccccc1` here?
A: inactive

Q: With `O=C(COc1ccc(Cl)cc1)N1CCN(Cc2ccc3c(c2)OCO3)CC1` as the molecule, how does the outcome read?
A: inactive

Q: With `O=CCCc1ccccc1` as the molecule, how does the outcome read?
A: inactive

Q: Which outcome does the source give for `CCCCCCCCC=O` here?
A: inactive

Q: With `OCCCCCO` as the molecule, how does the outcome read?
A: inactive

Q: With `C=C(C)C(=O)Nc1ccc(Cl)c(Cl)c1` as the molecule, how does the outcome read?
A: inactive

Q: For `C=C(C)[C@@H]1CC[C@@H](C)C[C@@H]1O`, which outcome is on record?
A: inactive

Q: Which outcome does the source give for `OC[C@H]1O[C@H](O[C@]2(CCl)O[C@H](CCl)[C@@H](O)[C@@H]2O)[C@H](O)[C@@H](O)[C@H]1Cl` here?
A: inactive

Q: With `O=c1[nH]c(=O)n([C@H]2CCCO2)cc1F` as the molecule, how does the outcome read?
A: inactive

Q: For `Cc1ccc(C=O)s1`, which outcome is on record?
A: inactive

Q: Which outcome does the source give for `C=O` here?
A: inactive

Q: Which outcome does the source give for `O=C(O)c1cccc(C(F)(F)F)c1` here?
A: inactive

Q: With `Fc1c(F)c(F)c(Br)c(F)c1F` as the molecule, how does the outcome read?
A: inactive

Q: For `C=C(C)C1CCC(C)CC1O` (centres undefined), which outcome is on record?
A: inactive

Q: Which outcome does the source give for `O=S(=O)(O)NC1CCCCC1` here?
A: inactive

Q: Which outcome does the source give for `CCCCCCCCCCC(CO)CCCCCCCC` (centres undefined) here?
A: inactive

Q: For `CO[Si](CCCn1c(=O)n(CCC[Si](OC)(OC)OC)c(=O)n(CCC[Si](OC)(OC)OC)c1=O)(OC)OC`, which outcome is on record?
A: inactive

Q: For `C=CCOc1nc(OCC=C)nc(OCC=C)n1`, which outcome is on record?
A: inactive

Q: Which outcome does the source give for `C=C(C)C(=O)O[C@H]1C[C@@H]2CC[C@@]1(C)C2(C)C` here?
A: inactive

Q: For `Cc1ccc(S)cc1`, which outcome is on record?
A: inactive

Q: With `CCCCCCOC(=O)CCCCC` as the molecule, how does the outcome read?
A: inactive

Q: For `Nc1ccc(S(N)(=O)=O)cc1`, which outcome is on record?
A: inactive

Q: For `CC(C)=CCO`, which outcome is on record?
A: inactive

Q: With `CCOc1ccccc1OCC` as the molecule, how does the outcome read?
A: inactive

Q: Which outcome does the source give for `CC(=O)C(=O)O` here?
A: inactive

Q: Which outcome does the source give for `CC1(C)C(=O)N(Br)C(=O)N1Cl` here?
A: inactive

Q: For `CCC(C)CCCC(C)(C)O` (centres undefined), which outcome is on record?
A: inactive

Q: With `Clc1sc(Cl)c(Cl)c1Cl` as the molecule, how does the outcome read?
A: inactive

Q: Which outcome does the source give for `CC1(CO)CN(c2ccccc2)NC1=O` (centres undefined) here?
A: inactive

Q: Which outcome does the source give for `CCOC(=O)c1ccccc1OC` here?
A: inactive

Q: With `CCCOCC(C)O` (centres undefined) as the molecule, how does the outcome read?
A: inactive

Assay: ATG_M_06_CIS: Attagene CIS-FACTORIAL HepG2 Assay for M06 Transcription Factor (Internal Marker) (AID 2282950)
Settings: HepG2 Attagene CIS-FACTORIAL M06 internal marker reporter; actives raise or lower the signal
Procedure, shortened: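 Steps: transfect HepG2 with multiplexed cis-element reporter constructs; dose chemical 24 h; extract RNA with DNase treatment; reverse-transcribe, PCR-amplify, 6-FAM label, HpaI digest; separate fragments by capillary electrophoresis. Activity fitted both directions versus DMSO.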

Q: With `CCCCCCCCCCCCOCCO` as the molecule, how does the outcome read?
A: inactive

Q: For `CC(C)=CCC/C(C)=C/COC=O`, which outcome is on record?
A: inactive

Q: For `CCC(=O)OCCC(C)CCC=C(C)C` (centres undefined), which outcome is on record?
A: inactive

Q: For `CCCCCCCCCCN`, which outcome is on record?
A: inactive

Q: With `O=C1C(c2[nH]c3ccc(S(=O)(=O)O)cc3c2O)=Nc2ccc(S(=O)(=O)O)cc21` as the molecule, how does the outcome read?
A: inactive

Q: For `CCCCOCCOCCOCCOCCO`, which outcome is on record?
A: inactive

Q: For `NCCCCCCN`, which outcome is on record?
A: inactive

Q: With `CC(C)(COC(=O)c1ccccc1)COC(=O)c1ccccc1` as the molecule, how does the outcome read?
A: inactive

Q: For `O=C(COc1ccc(Cl)cc1)N1CCN(Cc2ccc3c(c2)OCO3)CC1`, which outcome is on record?
A: inactive

Q: For `O=CCCc1ccccc1`, which outcome is on record?
A: inactive

Q: With `CCCCCCCCC=O` as the molecule, how does the outcome read?
A: inactive

Q: With `OCCCCCO` as the molecule, how does the outcome read?
A: inactive

Q: With `C=C(C)C(=O)Nc1ccc(Cl)c(Cl)c1` as the molecule, how does the outcome read?
A: inactive

Q: Which outcome does the source give for `C=C(C)[C@@H]1CC[C@@H](C)C[C@@H]1O` here?
A: inactive

Q: With `OC[C@H]1O[C@H](O[C@]2(CCl)O[C@H](CCl)[C@@H](O)[C@@H]2O)[C@H](O)[C@@H](O)[C@H]1Cl` as the molecule, how does the outcome read?
A: inactive

Q: For `O=c1[nH]c(=O)n([C@H]2CCCO2)cc1F`, which outcome is on record?
A: inactive

Q: With `Cc1ccc(C=O)s1` as the molecule, how does the outcome read?
A: inactive

Q: Which outcome does the source give for `C=O` here?
A: inactive

Q: Which outcome does the source give for `O=C(O)c1cccc(C(F)(F)F)c1` here?
A: inactive

Q: With `Fc1c(F)c(F)c(Br)c(F)c1F` as the molecule, how does the outcome read?
A: inactive

Q: Which outcome does the source give for `C=C(C)C1CCC(C)CC1O` (centres undefined) here?
A: inactive

Q: For `O=S(=O)(O)NC1CCCCC1`, which outcome is on record?
A: inactive

Q: For `CCCCCCCCCCC(CO)CCCCCCCC` (centres undefined), which outcome is on record?
A: inactive

Q: Which outcome does the source give for `CO[Si](CCCn1c(=O)n(CCC[Si](OC)(OC)OC)c(=O)n(CCC[Si](OC)(OC)OC)c1=O)(OC)OC` here?
A: inactive

Q: Which outcome does the source give for `C=CCOc1nc(OCC=C)nc(OCC=C)n1` here?
A: inactive

Q: With `C=C(C)C(=O)O[C@H]1C[C@@H]2CC[C@@]1(C)C2(C)C` as the molecule, how does the outcome read?
A: inactive

Q: For `Cc1ccc(S)cc1`, which outcome is on record?
A: inactive

Q: Which outcome does the source give for `CCCCCCOC(=O)CCCCC` here?
A: inactive

Q: For `Nc1ccc(S(N)(=O)=O)cc1`, which outcome is on record?
A: inactive

Q: For `CC(C)=CCO`, which outcome is on record?
A: inactive

Q: Which outcome does the source give for `CCOc1ccccc1OCC` here?
A: inactive

Q: With `CC(=O)C(=O)O` as the molecule, how does the outcome read?
A: inactive

Q: With `CC1(C)C(=O)N(Br)C(=O)N1Cl` as the molecule, how does the outcome read?
A: inactive

Q: Which outcome does the source give for `CCC(C)CCCC(C)(C)O` (centres undefined) here?
A: inactive

Q: For `Clc1sc(Cl)c(Cl)c1Cl`, which outcome is on record?
A: inactive

Q: For `CC1(CO)CN(c2ccccc2)NC1=O` (centres undefined), which outcome is on record?
A: inactive

Q: With `CCOC(=O)c1ccccc1OC` as the molecule, how does the outcome read?
A: inactive

Q: For `CCCOCC(C)O` (centres undefined), which outcome is on record?
A: inactive
